SMILES strings stand for the structures. Calls of active or inactive are those of the source. Rule for the calls: active = hit-call score of the fitted dose curve at least 0.9, where 1 is the maximum; inactive = score below 0.9.

The assay can be described thus: STM_H9_OrnithineISnorm_perc: Stemina devTOX quickPredict H9 human embryonic stem cell (hESC)-based Assay for Ornithine (ORN) Metabolite Biomarker, Normalized (AID 2283712).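 Note: ornithine released into spent medium during last day measured by mass spectrometry.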 From the text: STM_H9_secretome utilizes undifferentiated H9 cells to measure relative changes in two metabolites, ornithine (ORN) and cystine (CYSS) in the secretome, targeting a critical drop in the ORN/CYSS ratio as a biomarker for developmental toxicity.STM_H9_OrnithineISnorm is one of 10 components calculated in the STM_H9_secretome assay. It measures the integrated area of the endogenous ornithine normalized to the spiked-in isotopically labeled standard and to the median value of the 0.1% DMSO neutral control treatment using UPLC-HRMS technology.Data from the assay component STM_H9_OrnithineISnorm_perc was analyzed at the assay endpoint STM_H9_OrnithineISnorm_perc in the positive analysis fitting direction relative to DMSO as the negative control and baseline of activity. Using a type of binding reporter, gain or loss-of-signal activity can be used to understand relative metabolite change.
H9 hESCs maintained in a pluripotent state were exposed to test compound for 72h with chemical replenishment with media replacement every 24h. Cell-conditioned media from the final 24-h treatment period was collected for analysis of the targeted biomarker, and cell viability of the corresponding cell layer was assessed. The chemical library was tested in blinded fashion. Each test plate included 1uM Methotrexate (MTX; Selleck Chemicals, Houston, Texas) as a positive reference, 5 nM MTX as a negative reference, 0.1% DMSO as the neutral (vehicle) control, and sample-level media blanks.H9 cell-conditioned media from the final 24-h treatment period was collected for analysis of the targeted biomarker and cell viability was measured from the corresponding cell layer. Cell viability was measured using the CellTiter-Fluor assay (Promega, Madison, Wisconsin) based on proteolytic cleavage of a substrate to fluorescent signal proportional to the number of living cells. The cell viability Relative Fluorescence Unit (RFU) was background corrected and normalized to mean RFU of the neutral control (0.1% DMSO). The collected H9-cell-conditioned media samples were processed for targeted biomarker analysis as described (Palmer et al., 2013). Briefly, spent media samples were deproteinized (40% acetonitrile) and processed for UPLC-HRMS. Data acquisition was performed using 4 separate UPLC-HRMS systems, consisting of an Agilent 1290 Infinity LC system (Agilent Technologies) interfaced with an Agilent high-resolution mass spectrometer (models G6520A, G6520B, G6530A, and G6224A). A Waters Acquity UPLC BEH Amide column (2.1mm x 50mm, 1.7lm particle size; Waters, Milford, Massachusetts) maintained at 40C was applied for separation of metabolites using a 6.5min solvent gradient with 0.1% formic acid in water and 0.1% formic acid in acetonitrile (1.0ml/min flow rate). Data were acquired using MassHunter Acquisition software (version B 04.00, Agilent Technologies). The extracted ion chromatogram (EIC) areas for ORN, CYSS, and their respective spike-in C13-standards were determined using the Agilent MassHunter Quantitative Analysis software, version B.05.00 or newer (Agilent Technologies), and data were normalized as described in Palmer et al. (2017).
On to `O=C(OCCOCCOC(=O)c1ccccc1)c1ccccc1`, for which the outcome was inactive.
For the compound `CC1=C(/C=C/C(C)=C/C=C/C(C)=C/C(=O)O)C(C)(C)CCC1`, the AC50 is 0.0785 µM (active).
The same measure, in the same setting: the same measure for `c1ccc2c(c1)ccc1ccccc12`: 88.8 µM (active).
On to `COc1ccc([N+](=O)[O-])cc1N`, for which the outcome was inactive.
On to `C#C[C@]1(O)CC[C@H]2[C@@H]3CCC4=CC(=O)CC[C@@H]4[C@H]3CC[C@@]21C`, for which the AC50 was 74.6 µM (active).
On to `Nc1cccc2c(N)cccc12`, for which the result was inactive.
On the same count and under the same terms, under `CN(C)C=O` stands “inactive”.
On to `Cc1cc(CCN2CCN(c3nsc4ccccc34)CC2)cc2c1NC(=O)CC2(C)C`, for which the AC50 is 5 µM (active).
On the same count and under the same terms, the same measure for `CCN(CC)CCNc1ccc(CNC=O)c2sc3ccc(OC)cc3c(=O)c12`: 7.85 µM (active).
On the same count and under the same terms, under `CN1CCN(c2ccccc2/C=C2\SCCN(c3ccc(Cl)c(Cl)c3)C2=O)CC1` stands 6.56 µM (active).
As for `CN1CCC[C@H]1c1cccnc1`, the outcome was inactive.
Regarding `CCc1ccc(CCOc2ccc(CC3SC(=O)NC3=O)cc2)nc1` (stereo unspecified), the AC50 was 72.1 µM (active).
Same read-out and setting: the same measure for `CCCCCCCCCCCCc1ccccc1S(=O)(=O)O`: 0.00695 µM (active).
For `N#C[C@@H]1CC(F)(F)CN1C(=O)CNC1CC2CCC(C1)N2c1ncccn1` (stereo partly specified), the result was inactive.
Take `C[C@@H]1C[C@H]2[C@@H]3CCC4=CC(=O)C=C[C@]4(C)[C@@]3(F)[C@@H](O)C[C@]2(C)[C@@]1(O)C(=O)COP(=O)(O)O`: the outcome was inactive.
Still for that read-out and setting: under `O=C(O)Cc1cc(I)c(Oc2cc(I)c(O)c(I)c2)c(I)c1` stands “inactive”.

The term AC50 denotes the midpoint of the concentration-response curve, whichever way the signal moves.

The record behind these values is PubChem BioAssay (EPA / NIEHS).
